# Screens deposited in PubChem by several laboratories.
# Hits are enriched below; roughly 3% of the tested compounds scored in any of these assays.
# Mcl1 Bid PPI: Mcl-1/Bid interaction inhibition. Q07820. TR-FRET Mcl-1/Bid-Dy647 peptide binding, 1536-well. inhibition, % at 21.7 µM. 220,000 compounds, 0.97% hits. AID 1021;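 active = compounds that cut the binding signal by more than half at the single screening dose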;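 also: His-tagged Mcl-1 with europium anti-His antibody binding Bid BH3 peptide; 0% = Mcl-1 plus peptide wells and 100% = peptide-only wells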
# Target sequence (Q07820 whole entry, looked up): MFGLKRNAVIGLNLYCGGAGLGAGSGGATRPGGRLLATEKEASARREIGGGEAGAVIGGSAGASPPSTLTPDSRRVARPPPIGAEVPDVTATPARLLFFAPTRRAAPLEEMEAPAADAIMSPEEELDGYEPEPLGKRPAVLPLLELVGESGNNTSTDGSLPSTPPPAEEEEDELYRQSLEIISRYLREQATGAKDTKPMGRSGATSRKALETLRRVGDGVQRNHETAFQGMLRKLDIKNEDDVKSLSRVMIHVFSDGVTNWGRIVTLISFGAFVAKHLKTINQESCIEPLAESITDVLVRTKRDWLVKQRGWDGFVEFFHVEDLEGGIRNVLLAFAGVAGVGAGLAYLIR
# Arbovirus anti: blocks arbovirus infection; arbovirus infection cell-based antiviral screen; inhibition, % at 10 µM; 200,000 compounds, 0.37% hits; AID 1251; in the data active = inhibition above about 30%
# 14-3-3 Bad PPI: disrupts binding of bovine 14-3-3 zeta to phospho-Bad peptide | P63103 | TR-FRET 14-3-3zeta/Dy647-pBad peptide displacement, 1 h | inhibition, % at 21.7 µM | 220,000 compounds, 0.71% hits;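 active = inhibition above about 70%, limit read from the data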;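 also: 0% = full 14-3-3 plus peptide FRET controls and 100% = background without 14-3-3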
# Target sequence (P63103 whole entry, looked up): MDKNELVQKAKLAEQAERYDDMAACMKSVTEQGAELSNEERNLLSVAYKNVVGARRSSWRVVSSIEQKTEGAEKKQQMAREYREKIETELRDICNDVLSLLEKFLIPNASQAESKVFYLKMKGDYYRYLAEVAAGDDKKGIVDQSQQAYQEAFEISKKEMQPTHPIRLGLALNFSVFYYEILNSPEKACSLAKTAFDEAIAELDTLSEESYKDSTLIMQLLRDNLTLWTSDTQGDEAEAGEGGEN
# Mcl-1 Bim block: inhibitors of Bim-Mcl-1 interaction, human. Q07820. Bead-based flow cytometry, Bim peptide-Mcl-1 binding. inhibition, % at 10 µM. 190,000 compounds, 0.1% hits. AID 1009; in the data active = inhibition above about 40%;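 also: 0% = no compound tracer wells and 100% = peptide blocker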
# Mcl1 Noxa PPI: Mcl-1/Noxa interaction inhibition. Q07820. TR-FRET Mcl-1/Noxa peptide binding, 2 h. inhibition, % at 21.7 µM. 220,000 compounds, 1.5% hits;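 active = compounds that cut the protein-peptide binding signal by more than 50% relative to plate controls in a single-dose test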;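 also: His-tagged Mcl-1 with rhodamine Noxa BH3 peptide and terbium anti-His antibody; 0% = Mcl-1 plus Noxa peptide wells and 100% = peptide-only wells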
# An asterisk follows results filed as active; . = no result given; [ ] = remark or other dose.
SMILES,Mcl1 Bid PPI,Arbovirus anti,14-3-3 Bad PPI,Mcl-1 Bim block,Mcl1 Noxa PPI
COc1ccc(-c2csc(/C(C#N)=C\c3ccc(OC)c([N+](=O)[O-])c3)n2)cc1,-6,-6,-5,-5,13
COc1ccc(-c2cc(=O)oc3cc(OCC(=O)c4cccc([N+](=O)[O-])c4)ccc23)cc1,50,-18,70*[fluorescence artefact?],2,46
O=C(Nc1nc2ccc([N+](=O)[O-])cc2s1)c1ccco1,17,-8,49,-1,56*
Cc1ccc(C)c2nc3sc(C(=O)N4CCOCC4)c(N)c3cc12,-55,-13,8,0,60*
CCCSc1nc(N)c2c3c(sc2n1)CN(C)CC3,-36,-2,-2,0,32
CCOC(=O)c1csc(NC(=O)CC2CCCC2)n1,-5,30*,-4,0,-10
CCCn1nc(NC(=O)c2cccs2)c2cc3ccccc3nc21,18,-4,77*[fluorescence artefact?],0,15
CN(C)S(=O)(=O)c1ccc(C(=O)NCCN2C(=O)S/C(=C\c3cccnc3)C2=O)cc1,-14,5,-16,0,15
COC(=O)c1sccc1NC(=O)c1cc(C)on1,63*,6,2,0,1
O=C(CN1CCOCC1)N/N=C/c1ccc(C(=O)O)cc1,-32,-1,-15,-2,-10
CCOn1c(=O)c(=O)n(OC)c2ccccc21,17,.,19,.,26
CCN1CCN(C(c2cccc(OC)c2)c2sc3nc(C)nn3c2O)CC1 (centres undefined),-3,1,1,-4,-5
COCCn1c(-c2ccccc2)cnc1SCC(=O)Nc1cccc2ccccc12,-10,38*,13,-2,19
COc1cc2ccccc2cc1C(=O)NC(=S)Nc1cc(C(=O)O)ccc1C,-34,42*,3,4,26
COc1ccc(C(C)=O)cc1COC(=O)c1cccnc1SC,11,1,-4,1,24
CC1Cc2ccccc2N1C(=O)c1cc2sccc2n1Cc1ccc(F)cc1 (centres undefined),-2,14,-8,-3,-9
N/C(=N\OC(=O)COc1ccc(Cl)cc1)c1ccc(Cl)cc1,2,6,8,-4,16
COc1ccc(-c2nc(-c3cccc([N+](=O)[O-])c3O)cc(=O)o2)cc1OC,43,-4,6,-5,40
COc1ccccc1CNC(=O)CSCc1cnn(-c2ccccc2)c1-n1cccc1,7,-6,-8,0,4
O=C(CNC(=O)c1ccccc1Br)N/N=C/c1cc(Br)ccc1O,-28,-24,93*,0,1
Cc1ccc(CN2C(=O)CNC2=S)cc1,-27,1,-15,0,5
O=C(CSc1nc2cc([N+](=O)[O-])ccc2n1-c1ccccc1)NCc1ccc2c(c1)OCO2,3,-13,-2,4,58*
CCOC(=O)NC(=O)CSc1nc(-c2ccc(C)c(C)c2)cn1-c1ccccc1,-39,10,-17,-1,22
O=C1OCC2OC(O)C(O)C(O)C2OC(=O)c2cc(O)c(O)c(O)c2-c2c(O)c(O)c3oc(=O)c4c(c(O)c(O)c5oc(=O)c2c3c54)-c2c1cc(O)c(O)c2O (centres undefined),-10,.,75*,.,105*
CS(=O)(=O)c1ccc(Cl)c(NC(=O)c2ccc3ccccc3c2)c1,-22,-15,-1,-1,16
SMILES,Mcl1 Bid PPI,Arbovirus anti,14-3-3 Bad PPI,Mcl-1 Bim block,Mcl1 Noxa PPI
Cn1c(Oc2ccccc2NCc2cc(Br)ccc2O)cc(=O)n(C)c1=O,-33,32*,-11,5,22
CC(=O)N1CCN(CC(=O)Nc2c(Cl)cccc2Cl)CC1,34,2,76*,-1,25
O=C(CCCSc1nc2ccccc2[nH]1)Nc1nnc(C2CC2)s1,-32,-1,-7,5,-10
Cc1ccc2c(c1C)NC(C(=O)O)C1CC=CC21 (centres undefined),96*,16,38,1,99*
CCOC(=O)C1(Cc2cccc(OC)c2)CCN(Cc2ccccc2OC)CC1,-26,11,2,-2,4
O=C(c1cc(=O)[nH]c2ccccc12)N1CCN(c2ccc([N+](=O)[O-])cc2)CC1,1,.,12,.,10
CN1C(=O)C(CC(=O)Nc2ccc(F)cc2)N(NC(=O)c2cccc(F)c2)C1=S (centres undefined),-11,.,0,.,8
Cc1cc(Cl)c(S(=O)(=O)N2CCN(c3ccccn3)CC2)cc1OCC(=O)NC1CCCCC1,5,.,2,.,-7
CCOc1ccc(-c2ccc(/C=C3/C(=N)N4C(C)=CSC4=NC3=O)o2)c([N+](=O)[O-])c1,68*,-9,64,0,66*
CC(=O)Nc1cccc(-c2cn3ccccc3n2)c1,-16,1,-5,0,14
CCOC(=O)CSc1nnc(-c2ccc(OC)cc2)n1CC,-16,4,-5,0,1
O=C(CNc1ccccc1)NNC1=NCCC1,-13,-19,89*,-5,13
CN(C)c1cccc(NC(=O)C2(C)CC2(Cl)Cl)c1 (centres undefined),-68,-15,-5,84*,39
CCn1c(SCC(=O)Nc2ccc3c(c2)oc2ccccc23)nnc1-c1ccc(N)cc1,58*,-14,66,2,56*
Fc1ccccc1N1CCN(CC2CC3C=CC2C3)CC1 (centres undefined),-37,-10,19,0,14
CCCN1Cc2cccc(C(=O)N3CCN(c4cc(Cl)ccc4C)CC3)c2C1=O,-17,47*,8,0,1
CCN(CC)S(=O)(=O)c1cccc(NC(=O)c2cc3ccccc3o2)c1,-23,-3,7,0,3
O=C(O)c1ccc(Cl)c(N2C(=O)Nc3ccccc3N2O)c1,19,6,-5,1,25
CCN(Cc1ccncc1)C(=O)c1cc(Br)cc(Br)c1O,-35,3,-7,3,-2
Cc1cccc(OCC(=O)O/N=C(\N)c2ccc(Br)cc2)c1,-16,.,-6,.,-1
CCn1c(C)nc2cc(C(N)=O)ccc21,-12,.,-2,.,9
CCCC(c1nnnn1Cc1ccc(F)cc1)N1CCN(C2CCCCC2)CC1 (centres undefined),33,-13,75*,0,36
Cc1c(Br)c(=O)oc2c(Br)c(O)c(O)cc12,-112,-33,8,8,64*
C/C(C/C(C)=C1/SC(=S)NC1=O)=C1\SC(=S)NC1=O,78*,33*,37,-1,73*
CC1=C/C(=C\c2ccc(Br)o2)C(=O)O1,-5,3,8,-6,71*
SMILES,Mcl1 Bid PPI,Arbovirus anti,14-3-3 Bad PPI,Mcl-1 Bim block,Mcl1 Noxa PPI
COc1cccc(NC(=O)CSc2nc(N)cc(N)n2)c1,-15,8,-9,-1,-4
CC1CCC2(CC1)NC(=O)N(CC(=O)Nc1sc3c(c1C(N)=O)CCC3)C2=O (centres undefined),-84,11,24,3,64*
N#Cc1c(Nc2ccccc2)sc(C(=O)c2ccccc2)c1N,-43,-25,-8,0,10
O=C1C(=Cc2ccc(Br)o2)C(=O)c2ccccc21,76*,-24,89*[fluorescence artefact?],2,105*
COc1cc2c(cc1OC)C(C(=O)N1CCCCC1)C(c1ccccc1F)N(C)C2=O (centres undefined),-4,8,28,-2,21
CCc1nc(Nc2ccncc2)c2oc3ccccc3c2n1,.,-6,.,-1,.
